The values below come from paper PMC7862700, “An all-to-all approach to the identification of sequence-specific readers for epigenetic DNA modifications on cytosine”.

What all share (assay): DAPPL (digital affinity profiling via proximity ligation, sequencing); 10 mM Tris-HCl pH 7.5, 50 mM NaCl, 1 mM DTT, 4% glycerol, room temperature, 30 min; GST-TFs on glutathione beads, 16-mer random dsDNA library, 0.1% formaldehyde crosslink after washing; high values mean tight binding
Common to all, as to details: protein: recombinant; tags: N-terminal GST; dsDNA, one strand shown

One test addresses T1, FLI1 (Homo sapiens, UniProt Q01543 1-452).
T1 sequence: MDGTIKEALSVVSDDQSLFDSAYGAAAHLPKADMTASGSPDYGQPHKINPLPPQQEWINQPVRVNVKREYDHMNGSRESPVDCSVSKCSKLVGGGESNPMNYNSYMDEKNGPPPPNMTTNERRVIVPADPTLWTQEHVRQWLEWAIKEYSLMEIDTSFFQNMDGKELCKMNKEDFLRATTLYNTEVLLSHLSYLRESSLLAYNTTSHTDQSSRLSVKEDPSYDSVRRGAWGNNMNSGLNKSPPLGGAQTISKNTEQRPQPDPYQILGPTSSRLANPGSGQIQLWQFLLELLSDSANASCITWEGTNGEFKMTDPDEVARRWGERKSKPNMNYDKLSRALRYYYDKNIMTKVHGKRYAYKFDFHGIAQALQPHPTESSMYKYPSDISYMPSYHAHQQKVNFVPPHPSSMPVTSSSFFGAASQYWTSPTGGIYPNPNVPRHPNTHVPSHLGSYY
In outline: (§1)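 After expression in yeast as GST fusions, human transcription factors were bound to glutathione beads, DNA-barcoded and mixed with a tag-only sample. The pools were incubated with 200 nmole of a 16-mer random double-stranded DNA library in Tris/NaCl/DTT/glycerol buffer (30 min, room temperature), washed and crosslinked with 0.1% formaldehyde. Proximity ligation with BsaI/T4 ligase ran for 1 h at 37 °C, before PCR amplification and sequencing on an Illumina NextSeq500. Binding signal is a hexamer's read frequency for a factor divided by its frequency for the tag-only sample.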

The next test addresses T2, ELK1 (Homo sapiens, UniProt P19419 1-428).
T2 sequence: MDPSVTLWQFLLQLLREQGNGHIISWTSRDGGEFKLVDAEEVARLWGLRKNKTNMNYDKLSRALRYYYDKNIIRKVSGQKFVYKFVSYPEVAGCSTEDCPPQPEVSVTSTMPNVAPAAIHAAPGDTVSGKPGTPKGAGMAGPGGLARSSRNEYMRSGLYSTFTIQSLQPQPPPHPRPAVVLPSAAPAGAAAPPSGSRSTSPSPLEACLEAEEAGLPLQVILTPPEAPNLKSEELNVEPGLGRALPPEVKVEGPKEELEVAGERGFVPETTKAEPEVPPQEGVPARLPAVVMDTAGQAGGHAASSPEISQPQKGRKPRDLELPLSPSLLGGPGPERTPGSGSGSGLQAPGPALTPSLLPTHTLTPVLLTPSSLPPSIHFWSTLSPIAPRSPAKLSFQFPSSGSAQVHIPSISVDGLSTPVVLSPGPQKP
The procedure, abridged: as §1

The next test addresses T3, GABPA (Homo sapiens, UniProt Q06546 1-454).
T3 sequence: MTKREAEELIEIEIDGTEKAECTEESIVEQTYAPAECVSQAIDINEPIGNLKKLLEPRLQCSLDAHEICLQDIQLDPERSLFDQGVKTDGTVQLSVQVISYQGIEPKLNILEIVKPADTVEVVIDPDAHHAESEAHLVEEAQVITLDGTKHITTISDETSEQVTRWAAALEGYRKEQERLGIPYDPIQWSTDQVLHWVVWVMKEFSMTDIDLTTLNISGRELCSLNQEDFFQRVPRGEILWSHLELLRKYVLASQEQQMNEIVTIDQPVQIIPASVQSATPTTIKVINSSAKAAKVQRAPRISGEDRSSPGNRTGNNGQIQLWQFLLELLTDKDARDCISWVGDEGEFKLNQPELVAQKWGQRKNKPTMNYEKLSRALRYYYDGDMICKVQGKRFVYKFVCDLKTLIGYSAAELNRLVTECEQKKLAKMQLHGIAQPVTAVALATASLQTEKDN
The procedure, abridged: as §1

The next test addresses T4, ERG (Homo sapiens, UniProt P11308 1-479).
T4 sequence: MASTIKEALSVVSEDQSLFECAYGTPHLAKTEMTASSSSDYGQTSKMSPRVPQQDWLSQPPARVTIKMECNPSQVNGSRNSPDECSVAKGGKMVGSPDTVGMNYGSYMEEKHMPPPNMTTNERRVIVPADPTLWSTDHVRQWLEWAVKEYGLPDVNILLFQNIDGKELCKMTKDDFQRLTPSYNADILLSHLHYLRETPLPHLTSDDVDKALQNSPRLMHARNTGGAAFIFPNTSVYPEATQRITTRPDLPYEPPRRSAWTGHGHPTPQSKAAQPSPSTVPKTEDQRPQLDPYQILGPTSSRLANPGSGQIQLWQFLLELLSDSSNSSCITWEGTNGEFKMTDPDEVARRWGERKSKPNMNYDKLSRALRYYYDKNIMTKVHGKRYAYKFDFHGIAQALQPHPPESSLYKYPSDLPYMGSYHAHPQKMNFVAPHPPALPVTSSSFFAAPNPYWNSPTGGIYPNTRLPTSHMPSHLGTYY
In outline:
as §1

The next test addresses ELF1 (Homo sapiens, UniProt P32519 1-619). The procedure, abridged: as §1
The target of the next test is T5, EHF (Homo sapiens, UniProt Q9NZC4 1-300).
T5 sequence: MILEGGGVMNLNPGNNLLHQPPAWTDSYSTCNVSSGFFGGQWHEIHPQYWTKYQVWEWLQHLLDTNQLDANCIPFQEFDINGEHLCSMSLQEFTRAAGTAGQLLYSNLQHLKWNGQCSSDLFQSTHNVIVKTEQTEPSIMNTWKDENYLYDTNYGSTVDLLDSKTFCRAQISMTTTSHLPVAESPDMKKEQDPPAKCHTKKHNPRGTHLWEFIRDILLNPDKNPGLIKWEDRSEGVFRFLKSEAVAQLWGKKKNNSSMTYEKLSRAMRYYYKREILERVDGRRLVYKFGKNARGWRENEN
In outline: as §1

The next test concerns the target T6, ELK3 (Homo sapiens, UniProt P41970 1-407).
T6 sequence: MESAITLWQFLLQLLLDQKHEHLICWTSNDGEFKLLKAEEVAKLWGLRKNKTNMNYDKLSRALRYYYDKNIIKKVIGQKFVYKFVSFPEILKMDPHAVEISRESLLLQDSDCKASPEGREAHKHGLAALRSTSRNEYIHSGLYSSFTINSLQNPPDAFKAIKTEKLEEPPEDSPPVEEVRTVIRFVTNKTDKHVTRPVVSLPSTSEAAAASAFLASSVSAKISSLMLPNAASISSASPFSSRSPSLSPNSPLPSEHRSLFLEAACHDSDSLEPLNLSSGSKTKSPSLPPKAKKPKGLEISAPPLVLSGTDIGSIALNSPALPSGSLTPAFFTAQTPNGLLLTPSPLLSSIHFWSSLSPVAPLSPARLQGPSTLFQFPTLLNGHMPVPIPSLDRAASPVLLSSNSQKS
In outline:
as §1

Another test addresses SPIB (Homo sapiens, UniProt Q01892 1-262). The procedure, abridged:
as §1

In a further test the target is SPI1 (Homo sapiens, UniProt P17947 1-270). The procedure, abridged:
as §1

Chain of ELF1 (P32519 whole entry): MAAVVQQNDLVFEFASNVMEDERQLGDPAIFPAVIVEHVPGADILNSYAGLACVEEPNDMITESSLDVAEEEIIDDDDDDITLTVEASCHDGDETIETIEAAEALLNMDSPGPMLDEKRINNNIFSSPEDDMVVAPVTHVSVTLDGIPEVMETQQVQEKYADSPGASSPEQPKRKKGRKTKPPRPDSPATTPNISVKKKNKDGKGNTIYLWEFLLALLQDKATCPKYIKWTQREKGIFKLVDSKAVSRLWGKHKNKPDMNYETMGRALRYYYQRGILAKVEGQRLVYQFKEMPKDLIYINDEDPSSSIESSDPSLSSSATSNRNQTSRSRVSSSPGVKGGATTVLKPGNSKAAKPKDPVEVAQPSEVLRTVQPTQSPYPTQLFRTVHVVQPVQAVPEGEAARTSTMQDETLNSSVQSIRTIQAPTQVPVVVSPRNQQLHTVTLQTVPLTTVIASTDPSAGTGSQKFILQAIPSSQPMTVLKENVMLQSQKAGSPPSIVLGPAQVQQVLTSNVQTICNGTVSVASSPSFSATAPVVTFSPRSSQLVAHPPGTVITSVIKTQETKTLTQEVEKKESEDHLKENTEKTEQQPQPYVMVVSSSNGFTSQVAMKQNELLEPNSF
Chain of SPIB (Q01892 whole entry): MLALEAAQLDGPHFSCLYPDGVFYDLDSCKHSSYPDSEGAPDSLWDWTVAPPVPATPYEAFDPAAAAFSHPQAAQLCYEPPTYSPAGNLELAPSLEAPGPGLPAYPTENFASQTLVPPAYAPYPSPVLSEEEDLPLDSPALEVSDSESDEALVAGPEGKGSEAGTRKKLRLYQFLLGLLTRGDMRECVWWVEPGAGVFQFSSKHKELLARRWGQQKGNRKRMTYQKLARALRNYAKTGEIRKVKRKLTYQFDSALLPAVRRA

Turning to CTACAG, the binding signal was 1.17 fold enrichment (6-mer frequency, TF over GST control) with FLI1; 1.01 fold enrichment (6-mer frequency, TF over GST control) in the test with ELK1; 1.16 fold enrichment (6-mer frequency, TF over GST control) in the test with GABPA; 1.03 fold enrichment (6-mer frequency, TF over GST control) with ERG; 1.08 fold enrichment (6-mer frequency, TF over GST control) in the test with ELF1; 1.05 fold enrichment (6-mer frequency, TF over GST control) with EHF. For the same sequence, the binding signal in the test with ELK3 was 1.08 fold enrichment (6-mer frequency, TF over GST control).

Consider TATCAG, for which the binding signal with FLI1 was 1.15 fold enrichment (6-mer frequency, TF over GST control); with ELK1, 1.21 fold enrichment (6-mer frequency, TF over GST control); in the test with GABPA, 1.14 fold enrichment (6-mer frequency, TF over GST control); in the test with ERG, 1.09 fold enrichment (6-mer frequency, TF over GST control); in the test with ELF1, 1.15 fold enrichment (6-mer frequency, TF over GST control); with EHF, 1.13 fold enrichment (6-mer frequency, TF over GST control). Moreover, the binding signal with SPIB is 1.2 fold enrichment (6-mer frequency, TF over GST control); with ELK3 it was 1.15 fold enrichment (6-mer frequency, TF over GST control).

TCAAGG: the binding signal with FLI1 was 1.05 fold enrichment (6-mer frequency, TF over GST control); with ELK1, 1.05 fold enrichment (6-mer frequency, TF over GST control); in the test with GABPA it was 1.05 fold enrichment (6-mer frequency, TF over GST control); with ERG, 1.1 fold enrichment (6-mer frequency, TF over GST control); with ELF1 it was 1.07 fold enrichment (6-mer frequency, TF over GST control); with EHF, 1.09 fold enrichment (6-mer frequency, TF over GST control). For the same sequence, the binding signal with SPIB was 1.04 fold enrichment (6-mer frequency, TF over GST control); with ELK3 it was 1.19 fold enrichment (6-mer frequency, TF over GST control).

With GTAATG, the binding signal in the test with FLI1 was 1.07 fold enrichment (6-mer frequency, TF over GST control); with ELK1 it was 1.07 fold enrichment (6-mer frequency, TF over GST control); with GABPA, 1.16 fold enrichment (6-mer frequency, TF over GST control); with ERG, 1.05 fold enrichment (6-mer frequency, TF over GST control); with ELF1 it was 1.11 fold enrichment (6-mer frequency, TF over GST control); with EHF, 1.12 fold enrichment (6-mer frequency, TF over GST control). The binding signal is 1.06 fold enrichment (6-mer frequency, TF over GST control) in the test with SPIB and 1.03 fold enrichment (6-mer frequency, TF over GST control) with ELK3.

Take TGACTG: the binding signal was 1.13 fold enrichment (6-mer frequency, TF over GST control) with FLI1; 1.09 fold enrichment (6-mer frequency, TF over GST control) in the test with ELK1; 1.16 fold enrichment (6-mer frequency, TF over GST control) in the test with GABPA; 1.01 fold enrichment (6-mer frequency, TF over GST control) with ERG; 1.05 fold enrichment (6-mer frequency, TF over GST control) with ELF1; 1.1 fold enrichment (6-mer frequency, TF over GST control) in the test with SPI1. In addition, the binding signal with SPIB was 1.11 fold enrichment (6-mer frequency, TF over GST control).

Turning to AATCCA, the binding signal with FLI1 is 1.09 fold enrichment (6-mer frequency, TF over GST control); with ELK1, 1.07 fold enrichment (6-mer frequency, TF over GST control); in the test with GABPA it was 1.09 fold enrichment (6-mer frequency, TF over GST control); with ERG, 1.1 fold enrichment (6-mer frequency, TF over GST control); with ELF1 it was 1.09 fold enrichment (6-mer frequency, TF over GST control); in the test with EHF it was 1.07 fold enrichment (6-mer frequency, TF over GST control). Also, the binding signal in the test with SPIB was 1.12 fold enrichment (6-mer frequency, TF over GST control); with ELK3, 1.07 fold enrichment (6-mer frequency, TF over GST control).

Regarding CACCGA, the binding signal with FLI1 was 1.01 fold enrichment (6-mer frequency, TF over GST control); with ELK1 it was 1.01 fold enrichment (6-mer frequency, TF over GST control); in the test with GABPA, 1.08 fold enrichment (6-mer frequency, TF over GST control); in the test with ERG it was 1.08 fold enrichment (6-mer frequency, TF over GST control); with ELF1 it was 1.11 fold enrichment (6-mer frequency, TF over GST control); with EHF, 1.08 fold enrichment (6-mer frequency, TF over GST control). In addition, the binding signal with ELK3 was 1 fold enrichment (6-mer frequency, TF over GST control).

As for ATACCA, the binding signal in the test with FLI1 is 1.02 fold enrichment (6-mer frequency, TF over GST control); in the test with ELK1, 1.07 fold enrichment (6-mer frequency, TF over GST control); with GABPA, 1.02 fold enrichment (6-mer frequency, TF over GST control); with ERG, 1.01 fold enrichment (6-mer frequency, TF over GST control); in the test with ELF1 it was 1.06 fold enrichment (6-mer frequency, TF over GST control); with EHF it was 1.08 fold enrichment (6-mer frequency, TF over GST control). Further, the binding signal in the test with SPIB is 1.01 fold enrichment (6-mer frequency, TF over GST control); with ELK3, 1.06 fold enrichment (6-mer frequency, TF over GST control).

With AGATAA, the binding signal with FLI1 is 1.09 fold enrichment (6-mer frequency, TF over GST control); with ELK1 it was 1.07 fold enrichment (6-mer frequency, TF over GST control); with GABPA it was 1.09 fold enrichment (6-mer frequency, TF over GST control); with ELF1 it was 1.01 fold enrichment (6-mer frequency, TF over GST control); with EHF it was 1.03 fold enrichment (6-mer frequency, TF over GST control); in the test with SPI1, 1.01 fold enrichment (6-mer frequency, TF over GST control). Further, the binding signal with SPIB was 1.12 fold enrichment (6-mer frequency, TF over GST control).
